Drawing on PubChem BioAssay (NCI), this text covers growth for eight compounds.

Test systems include NCI-H23 lung; NCI-H226 lung; NCI-H322M lung; HOP-62 NSCLC; NCI-H460 lung; HOP-92 NSCLC; NCI-H522 lung; A549/ATCC NSCLC; 786-0 renal; COLO 205 colon; DU-145 prostate; K-562 leukemia; MALME-3M melanoma; MDA-MB-231 breast; RXF 393 renal; SF-268 CNS; SF-295 CNS; SF-539 CNS; UACC-257 melanoma; M14 melanoma.
What all share (experiment): NCI-60 one-dose screen, 48 h (100 = growth as untreated, 0 = no growth, -100 = all killed)
Common to all, as to details: 10 µM unless noted

The structures appear in SMILES notation. Compounds without any hit were thinned out: in the full panel of roughly 83,000, 20% have a hit.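 Activity criterion: percent growth below 10, measured after cells in 96-well plates were exposed to a single compound concentration for 48 hours.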 Values without a mark were called inactive. Active and inactive are the calls of the source.

Regarding `CC(C)(C)c1ccc(CCO)cc1`, the growth with NCI-H23 lung is 97.5%; with NCI-H226 lung, 91.8%; in the assay on NCI-H322M lung, 84.5%; with HOP-62 NSCLC it was 97.5%; with NCI-H460 lung, 109%; with HOP-92 NSCLC it was 100%. For the same compound, the growth is 85.4% with NCI-H522 lung; 103% with A549/ATCC NSCLC; 98.2% with 786-0 renal; 110% in the assay with COLO 205 colon; 114% in the assay on DU-145 prostate; 91.3% in the assay with K-562 leukemia. The growth is 82.5% with MALME-3M melanoma; 102% with MDA-MB-231 breast; 117% in the assay with RXF 393 renal; 104% with SF-268 CNS; 88.7% in the assay with SF-295 CNS; 88.6% in the assay with SF-539 CNS. For the same compound, the growth is 97.2% in the assay on UACC-257 melanoma and 104% in the assay on M14 melanoma.
As to `Nc1ccc(-c2ccc(N)c(S(=O)(=O)O)c2)cc1S(=O)(=O)O`, the growth with NCI-H23 lung is 112%; in the assay on NCI-H226 lung, 119%; in the assay with NCI-H322M lung, 116%; in the assay with HOP-62 NSCLC, 101%; in the assay on NCI-H460 lung, 117%; in the assay with HOP-92 NSCLC it was 74.4%. For the same compound, the growth in the assay with NCI-H522 lung is 125%; with A549/ATCC NSCLC, 117%; in the assay with 786-0 renal, 106%; with COLO 205 colon, 114%; with DU-145 prostate it was 109%; in the assay with K-562 leukemia, 118%. Besides, the growth with MALME-3M melanoma was 107%; in the assay with MDA-MB-231 breast it was 110%; with SF-268 CNS, 103%; with SF-295 CNS it was 115%; in the assay on SF-539 CNS it was 106%; in the assay with UACC-257 melanoma it was 134%. The growth in the assay on M14 melanoma was 104%.
In the case of `CCc1cnc2ccccc2c1/C=C/c1ccc(N(C)C)cc1`, the growth is 65.2% in the assay on NCI-H23 lung; 74.5% in the assay on NCI-H226 lung; 71.6% in the assay on NCI-H322M lung; 47.4% in the assay on HOP-62 NSCLC; 30.8% in the assay on NCI-H460 lung; 60.1% with HOP-92 NSCLC. The growth is 23.3% with NCI-H522 lung; 33% with A549/ATCC NSCLC; 44% in the assay with 786-0 renal; 41.5% in the assay with COLO 205 colon; 68.4% with DU-145 prostate; 13% in the assay with K-562 leukemia. In addition, the growth in the assay with MALME-3M melanoma is 50.7%; with MDA-MB-231 breast, 38.8%; in the assay with RXF 393 renal, 63%; in the assay on SF-268 CNS, 57.4%; with SF-295 CNS it was 26%; in the assay on UACC-257 melanoma, 56.4%. Besides, in the assay with M14 melanoma, the growth is 28.2%.
Consider `CN(C)c1ccc2cc3c(cc2c1)Oc1ccccc1N3.[Cl][Zn][Cl]`, for which the growth in the assay with NCI-H23 lung is 78.7%; in the assay on NCI-H226 lung, 91.2%; with NCI-H322M lung, 84.7%; with HOP-62 NSCLC, 105%; in the assay with NCI-H460 lung, 96.8%; in the assay on HOP-92 NSCLC it was 98.8%. Further, the growth is -7.15% (active) in the assay on NCI-H522 lung; 91.8% with A549/ATCC NSCLC; 104% with 786-0 renal; 19.2% with COLO 205 colon; 90.9% in the assay on DU-145 prostate; 12.1% in the assay with K-562 leukemia. For the same compound, the growth is 0.0703% (active) with MDA-MB-231 breast; 95.6% in the assay with RXF 393 renal; 83.8% in the assay on SF-268 CNS; 97.2% with SF-295 CNS; 99.9% in the assay on SF-539 CNS; 81.5% with UACC-257 melanoma. For the same compound, the growth in the assay on M14 melanoma is 102%.
Regarding `CCN(CC)CCNc1ccc([N+](=O)[O-])c2sc3ccccc3c(=O)c12`, the growth in the assay with NCI-H23 lung is 34.6%; in the assay with NCI-H226 lung, 18.4%; with NCI-H322M lung, 14.2%; in the assay on HOP-62 NSCLC, 16.9%; with NCI-H460 lung, 3.12% (active); with HOP-92 NSCLC it was 16.9%. The growth in the assay on NCI-H522 lung was 12.7%; in the assay on A549/ATCC NSCLC, 7.92% (active); in the assay on 786-0 renal, 37.2%; in the assay on COLO 205 colon, 1.96% (active); in the assay on K-562 leukemia, 10.2%; in the assay on MALME-3M melanoma, -8.2% (active). Moreover, the growth is 56.2% in the assay with MDA-MB-231 breast; 5.72% (active) in the assay on RXF 393 renal; 32.2% in the assay with SF-268 CNS; 7.95% (active) in the assay on SF-295 CNS; 21.9% in the assay with SF-539 CNS; 29.3% in the assay on UACC-257 melanoma. Besides, in the assay on M14 melanoma, the growth is 34.1%.
`CCOC(=O)C1=C(C(=O)c2ccccc2)C(c2cccc([N+](=O)[O-])c2)C(C(=O)c2ccccc2)=C(C(=O)OCC)N1`: the growth with NCI-H23 lung was 86.3%; in the assay on NCI-H226 lung it was 84.9%; in the assay with NCI-H322M lung, 94.1%; in the assay on HOP-62 NSCLC, 93%; with NCI-H460 lung, 98.8%; in the assay with HOP-92 NSCLC, 85.6%. The growth in the assay on NCI-H522 lung is 83.5%; in the assay on A549/ATCC NSCLC, 95.3%; in the assay on 786-0 renal, 93.9%; in the assay on COLO 205 colon it was 114%; in the assay with DU-145 prostate, 97%; in the assay with K-562 leukemia, 21.5%. The growth is 93.1% in the assay on MALME-3M melanoma; 79.3% in the assay with RXF 393 renal; 93.9% in the assay on SF-268 CNS; 90.2% with SF-295 CNS; 95.7% in the assay with SF-539 CNS; 105% with UACC-257 melanoma. The growth with M14 melanoma is 89.9%.
As to `OC(Cc1cc(CC(O)(C(F)(F)F)C(F)(F)F)nc(CC(O)(C(F)(F)F)C(F)(F)F)c1)(C(F)(F)F)C(F)(F)F`, the growth with NCI-H23 lung is -5.07% (active); with NCI-H226 lung it was 11.6%; in the assay with NCI-H322M lung, 13.3%; in the assay with HOP-62 NSCLC, -37.3% (active); in the assay with NCI-H460 lung it was 0.458% (active); with HOP-92 NSCLC it was -27.9% (active). Besides, the growth in the assay with NCI-H522 lung was -18.6% (active); in the assay with A549/ATCC NSCLC it was 3.09% (active); in the assay on 786-0 renal it was 1.13% (active); in the assay with COLO 205 colon it was -92.6% (active); in the assay on DU-145 prostate, 24.9%; with K-562 leukemia it was 9.94% (active). Moreover, the growth is -45.6% (active) in the assay with MDA-MB-231 breast; -17.2% (active) in the assay on RXF 393 renal; 12.9% in the assay on SF-268 CNS; -8.82% (active) in the assay on SF-295 CNS; -1.21% (active) in the assay with SF-539 CNS; -28.3% (active) in the assay on UACC-257 melanoma. Besides, the growth with M14 melanoma was 13.7%.
As for `COc1ccc(/C=C2/C(=O)ON=C2C)cc1`, the growth in the assay with NCI-H23 lung was 112%; in the assay with NCI-H226 lung it was 101%; in the assay with NCI-H322M lung, 118%; in the assay with HOP-62 NSCLC, 101%; in the assay with NCI-H460 lung it was 107%; in the assay with HOP-92 NSCLC, 93.6%. The growth with NCI-H522 lung was 94.2%; in the assay on A549/ATCC NSCLC, 103%; in the assay with 786-0 renal, 105%; in the assay on COLO 205 colon, 104%; with DU-145 prostate, 109%; with K-562 leukemia, 100%. In addition, the growth with MDA-MB-231 breast was 96.8%; in the assay with RXF 393 renal it was 102%; in the assay on SF-268 CNS, 104%; in the assay on SF-295 CNS it was 110%; in the assay on SF-539 CNS, 107%; with UACC-257 melanoma, 100%. The growth in the assay with M14 melanoma is 109%.
